{"source": "PubChem BioAssay (NCATS)", "note": "Results filed as inconclusive are left out. Calls of active or inactive are those of the source. Calls come from the whole dose curve; as a rule, active = well fitted inhibition curve with a large enough effect; inconclusive = small, poorly fitted or top-dose-only effect; inactive = flat fitted curve, though single readings scatter. Where a SMILES comes first, the peptide text is derived from it. Bridges are numbered along the chain shown (N, C = ends). [ ]: non-standard residue; d: D form. Orn = NCCC[C@H](N)C(=O)O; Mpa = O=C(O)CCS", "data": [{"biological_target": "Luciferin 4-monooxygenase (Photinus pyralis) (UniProt P08659)", "sequence (P08659 whole entry, looked up)": "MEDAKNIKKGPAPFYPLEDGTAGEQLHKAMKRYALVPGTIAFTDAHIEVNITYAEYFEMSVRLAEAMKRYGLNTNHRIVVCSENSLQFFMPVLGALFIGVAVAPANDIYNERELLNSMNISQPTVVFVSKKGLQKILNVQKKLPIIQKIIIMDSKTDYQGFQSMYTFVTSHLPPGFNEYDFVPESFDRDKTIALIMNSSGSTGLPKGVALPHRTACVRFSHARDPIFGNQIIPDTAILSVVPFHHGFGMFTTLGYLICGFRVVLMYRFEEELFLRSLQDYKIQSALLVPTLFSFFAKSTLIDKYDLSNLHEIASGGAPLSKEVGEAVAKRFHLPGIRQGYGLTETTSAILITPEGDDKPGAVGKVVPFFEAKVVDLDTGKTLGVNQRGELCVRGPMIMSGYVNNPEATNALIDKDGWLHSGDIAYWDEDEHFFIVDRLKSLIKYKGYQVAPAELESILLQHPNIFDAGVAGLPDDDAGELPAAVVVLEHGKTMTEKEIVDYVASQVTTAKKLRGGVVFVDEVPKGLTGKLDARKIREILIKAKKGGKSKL", "assay": "Biochemical firefly luciferase enzyme assay for NPC (AID 624030); note: nearly all actives have a fitted effect of over 70% in size; note: potency is the fitted concentration of half-maximal effect;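 for activity change, negative = inhibition: purified P. pyralis luciferase at 10 nM with luciferin and ATP substrate; 0% = DMSO and -100% = full luciferase inhibition by PTC124 control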", "conditions": "purified P. pyralis luciferase, luminescence, 5 min; series mostly up to 58.6 µM; activity change, negative = inhibition: at the top concentration", "procedure,_shortened": "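Purified P. pyralis luciferase at 10 nM in 50 mM Tris Acetate (final), luminescence read within 5 minutes of enzyme addition to compounds. Activity normalised to PTC124 versus DMSO; concentration-response curves classed by r2, magnitude and activity.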", "values": [{"compound": "O=C(OCCO)c1ccccc1O", "activity change, negative = inhibition": "-1.06% (inactive)"}, {"compound": "Cc1ccc(C2(O)CCN(CCCC(=O)c3ccc(F)cc3)CC2)cc1", "activity change, negative = inhibition": "1.91% (inactive)"}, {"compound": "OC(CN1CCCCC1)c1cc(-c2ccccc2)on1", "note": "(stereo not given)", "activity change, negative = inhibition": "-8.42% (inactive)"}, {"compound": "CN(C(=O)CO)c1c(I)c(C(=O)NCC(O)CO)c(I)c(C(=O)NCC(O)CO)c1I", "note": "(stereo not given)", "activity change, negative = inhibition": "-1.93% (inactive)"}, {"compound": "O=S(O)CO", "activity change, negative = inhibition": "-8.67% (inactive)"}, {"compound": "O=C(O)c1cc2ccccc2c(Cc2c(O)c(C(=O)O)cc3ccccc23)c1O", "Potency": "14.4 µM (active)"}, {"compound": "CNC[C@@H]1CC[C@@H](N)[C@@H](O[C@H]2[C@H](O)[C@@H](O[C@H]3OC[C@](C)(O)[C@H](NC)[C@H]3O)[C@H](N)C[C@@H]2N)O1", "activity change, negative = inhibition": "10.5% (inactive)"}, {"compound": "Cc1c(O)cc2c(c1C)O[C@](C)(CCC[C@H](C)CCC[C@H](C)CCCC(C)C)CC2", "activity change, negative = inhibition": "0.947% (inactive)"}, {"compound": "CCCCCCCCCCCCCCCC(=O)OCCC1CCN(CCCN2c3ccccc3Sc3ccc(S(=O)(=O)N(C)C)cc32)CC1", "activity change, negative = inhibition": "-1.37% (inactive)"}, {"compound": "O=P(O)(O)OC(CO)CO", "activity change, negative = inhibition": "0.614% (inactive)"}, {"compound": "O=S(=O)(O)Oc1ccc(C(c2ccc(OS(=O)(=O)O)cc2)c2ccccn2)cc1", "activity change, negative = inhibition": "-15.5% (inactive)"}, {"compound": "O=P(O)(O)C(O)(Cc1cnc2ccccn12)P(=O)(O)O", "activity change, negative = inhibition": "-1.79% (inactive)"}, {"compound": "COc1ccc(CNCC(O)COc2ccc3[nH]c(=O)ccc3c2)cc1OC", "note": "(stereo not given)", "activity change, negative = inhibition": "-0.727% (inactive)"}, {"compound": "O=[N+]([O-])c1ccc(Oc2ccc(N=C=S)cc2)cc1", "activity change, negative = inhibition": "-9.39% (inactive)"}, {"compound": "NCCCC[C@H](NC(=O)[C@@H]1CCCN1C(=O)[C@@H]1CSSC[C@H](NC(=O)CNC(=O)CNC(=O)CN)C(=O)N[C@@H](Cc2ccc(O)cc2)C(=O)N[C@@H](Cc2ccccc2)C(=O)N[C@@H](CCC(N)=O)C(=O)N[C@@H](CC(N)=O)C(=O)N1)C(=O)NCC(N)=O", "note": "(H-GGGCYFQNCPKG-NH2; disulfide 4-9)", "activity change, negative = inhibition": "1.01% (inactive)"}, {"compound": "C[N+](C)(CCCCCC[N+](C)(C)C1c2ccccc2-c2ccccc21)C1c2ccccc2-c2ccccc21", "activity change, negative = inhibition": "10.1% (inactive)"}, {"compound": "CN1CCN(CCCN2c3ccccc3Sc3ccccc32)CC1", "activity change, negative = inhibition": "4.94% (inactive)"}, {"compound": "O.O=C([O-])CC([S-])C(=O)[O-].[Au+].[Na+].[Na+]", "note": "(stereo not given)", "activity change, negative = inhibition": "-0.384% (inactive)"}, {"compound": "CC(=O)OC[C@H]1O[C@@H](O[C@H]2[C@H](O)[C@@H](OC(=O)c3ccccc3C(=O)O)[C@H](O)O[C@@H]2COC(C)=O)[C@H](O)[C@@H](OC(=O)c2ccccc2C(=O)O)[C@@H]1O", "activity change, negative = inhibition": "-1.48% (inactive)"}, {"compound": "CCCCc1cc2c(=O)c(C(=O)OC)c[nH]c2cc1OCc1ccccc1", "activity change, negative = inhibition": "-2.2% (inactive)"}, {"compound": "CCCC1([C@H](O)C/C=C/[C@H]2[C@H](O)CC(=O)[C@@H]2CCCCCCC(=O)OC)CCC1", "activity change, negative = inhibition": "-0.823% (inactive)"}, {"compound": "COc1ccc(C(=O)Nc2ccccc2CCC2CCCCN2C)cc1", "note": "(stereo not given)", "activity change, negative = inhibition": "-0.689% (inactive)"}, {"compound": "CCC(C)C(C(=O)OCC[N+](C)(CC)CC)c1ccccc1", "note": "(stereo not given)", "activity change, negative = inhibition": "-1.8% (inactive)"}, {"compound": "CCOc1ccc(C[C@H]2NC(=O)CCSSC[C@@H](C(=O)N3CCC[C@H]3C(=O)N[C@@H](CCCN)C(=O)NCC(N)=O)NC(=O)[C@H](CC(N)=O)NC(=O)[C@H]([C@@H](C)O)NC(=O)[C@H]([C@@H](C)CC)NC2=O)cc1", "note": "([Mpa][dY](Et)ITNCP[Orn]G-NH2; disulfide 1-6)", "activity change, negative = inhibition": "-1.09% (inactive)"}, {"compound": "CS(=O)(=O)Nc1cc2occ(NC=O)c(=O)c2cc1Oc1ccccc1", "activity change, negative = inhibition": "-0.209% (inactive)"}, {"compound": "CCCCC(=O)O", "Potency": "inactive"}, {"compound": "O=P(O)(O)OC(Cn1cncn1)(Cn1cncn1)c1ccc(F)cc1F", "activity change, negative = inhibition": "-3.91% (inactive)"}, {"compound": "CCOC(=O)Cc1cccc(-c2cc(CCCCCCc3ccc(O[C@H]4O[C@H](COC(C)=O)[C@@H](OC(C)=O)[C@H](OC(C)=O)[C@@H]4OC(C)=O)c(-c4cccc(CC(=O)OCC)c4)c3)ccc2O[C@H]2O[C@H](COC(C)=O)[C@@H](OC(C)=O)[C@H](OC(C)=O)[C@@H]2OC(C)=O)c1", "activity change, negative = inhibition": "0.983% (inactive)"}, {"compound": "O=C(Cn1cnnn1)N[C@@H]1C(=O)N2C(C(=O)O)=C(CSc3nncs3)CS[C@H]12", "Potency": "inactive"}, {"compound": "N[C@@H](C(=O)N[C@H]1C(=O)N2C(C(=O)O)=C(Cl)CC[C@H]12)c1ccccc1", "activity change, negative = inhibition": "-18.2% (inactive)"}]}]}
